Records with an inconclusive call do not appear. A number with no mark means an inactive call. Activity calls are given as the source filed them. Calls follow the shape of the dose curve; as a rule, active = well fitted inhibition curve with a large enough effect; inconclusive = small, poorly fitted or top-dose-only effect; inactive = flat fitted curve, though single readings scatter.

Data on 20 compounds can be found in PubChem BioAssay (NCATS).

Holding throughout (assay): qHTS profiling for inhibitors of Plasmodium falciparum proliferation (AID 504749); also: nearly all actives have a fitted effect of over 60% in size
Settings in all cases: P. falciparum in erythrocytes, SYBR Green DNA, 72 h; series mostly up to 28.7 µM

One assay concerns CP286. In a few lines: (§1)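 Three-day growth assay of blood-stage parasites in erythrocytes (0.3% parasitemia, 2.5% hematocrit) at 37 C, 5% CO2, quantified by SYBR Green DNA staining after overnight detergent lysis.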
In a further assay the test system is CP291. An outline of the steps:
as §1

The next assay concerns CP297. An outline of the steps: as §1
A further assay concerns CP305. In a few lines: as §1
Another assay relates to CP315. In a few lines:
as §1

In another assay the test system is CP325. In a few lines: as §1
For the next assay, the system named is CP329. An outline of the steps:
as §1

The subject of a further assay is CP335. An outline of the steps:
as §1

A further assay has as its system DFO2036. In a few lines:
as §1

The test system of another assay is DIV14. An outline of the steps: as §1
Potency is read from the fitted curve at half-maximal effect.

Take `CN1C(=O)C(O)N=C(c2ccccc2)c2cc(Cl)ccc21` (centres undefined): the Potency result in the assay on CP286, in the assay with CP291, in the assay on CP297, with CP305, with CP315 and with CP325 was “inactive” throughout. In addition, the Potency result with CP329, with CP335, with DFO2036 and in the assay on DIV14 was “inactive” throughout.
With `C[C@]12CC[C@@H]3c4ccc(OC(=O)N(CCCl)CCCl)cc4CC[C@H]3[C@@H]1CC[C@@H]2O`, the Potency result in the assay on CP286, in the assay on CP291, in the assay on CP297, in the assay on CP305, in the assay with CP315 and with CP325 was “inactive” throughout. Also, the Potency result in the assay with CP329, in the assay with CP335, with DFO2036 and in the assay with DIV14 was “inactive” each time.
`COP(=S)(OC)SCN1C(=O)c2ccccc2C1=O`: the Potency entry with CP286, with CP291, in the assay on CP297, in the assay on CP305, in the assay on CP315 and in the assay on CP325 was “inactive” in each case. Also, the Potency entry with CP329, in the assay on CP335, with DFO2036 and in the assay on DIV14 was “inactive” in each case.
For `NCCc1ccc(O)cc1`, the Potency result in the assay with CP286, in the assay with CP291, in the assay with CP297, in the assay on CP305, in the assay with CP315 and in the assay on CP325 was “inactive” throughout. Besides, the Potency entry in the assay on CP329, in the assay with CP335, in the assay with DFO2036 and with DIV14 was “inactive” each time.
On to `CN1C[C@H](C(=O)N[C@]2(C)O[C@@]3(O)[C@@H]4CCCN4C(=O)[C@H](Cc4ccccc4)N3C2=O)C=C2c3cccc4[nH]cc(c34)C[C@H]21`, for which the Potency in the assay with CP286 is 0.891 µM (active); with CP291, 9.53 µM (active); in the assay on CP297, 3.38 µM (active); in the assay with CP305, 6.75 µM (active); in the assay with CP315, 12 µM (active); with CP325, 6.75 µM (active). Further, the Potency is 15.1 µM (active) with CP329, 0.675 µM (active) in the assay on CP335, 1.26 µM (active) in the assay on DFO2036 and 0.536 µM (active) with DIV14.
For the compound `Nc1nc(N)nc(NC2CC2)n1`, the Potency entry with CP286, with CP291, in the assay with CP297, with CP305, in the assay with CP315 and with CP325 was “inactive” each time. Moreover, the Potency entry with CP329, in the assay with CP335, in the assay on DFO2036 and in the assay on DIV14 was “inactive” in each case.
As for `CNC(C)(C)Cc1ccccc1`, the Potency result with CP286, with CP291, in the assay on CP297, in the assay with CP305, with CP315 and with CP325 was “inactive” throughout. The Potency result in the assay on CP329, with CP335, with DFO2036 and in the assay with DIV14 was “inactive” throughout.
As to `Clc1ccc2c(c1)C(c1ccccc1)=NCc1nncn1-2`, the Potency result in the assay on CP286, in the assay on CP291, in the assay with CP297, in the assay on CP305, in the assay with CP315 and in the assay with CP325 was “inactive” in each case. For the same compound, the Potency result in the assay on CP329, with CP335, in the assay with DFO2036 and with DIV14 was “inactive” each time.
Consider `NC(=O)CS(=O)C(c1ccccc1)c1ccccc1` (centres undefined), for which the Potency result with CP286, in the assay on CP291, in the assay on CP297, in the assay on CP305, with CP315 and with CP325 was “inactive” throughout. The Potency entry in the assay with CP329, in the assay on CP335, with DFO2036 and with DIV14 was “inactive” throughout.
Turning to `O=C(Nc1ccc(Br)cc1)c1cc(Br)cc(Br)c1O`, the Potency entry in the assay with CP286, in the assay on CP291, in the assay on CP297, with CP305, in the assay with CP315 and in the assay with CP325 was “inactive” throughout. The Potency entry in the assay on CP329, in the assay on CP335, in the assay with DFO2036 and in the assay with DIV14 was “inactive” each time.
As for `CN1C(=O)CC(=O)N(c2ccccc2)c2cc(Cl)ccc21`, the Potency entry in the assay with CP286, with CP291, in the assay on CP297, in the assay on CP305, in the assay on CP315 and in the assay with CP325 was “inactive” each time. Besides, the Potency entry in the assay on CP329, in the assay with CP335, in the assay with DFO2036 and in the assay with DIV14 was “inactive” throughout.
As to `O=C1Nc2ccc(Cl)cc2C(c2ccccc2Cl)=NC1O` (centres undefined), the Potency result in the assay on CP286, in the assay on CP291, with CP297, with CP305, with CP315 and with CP325 was “inactive” throughout. Moreover, the Potency result in the assay with CP329, in the assay on CP335, in the assay with DFO2036 and in the assay with DIV14 was “inactive” each time.
In the case of `Nc1ccc([As](=O)(O)O)cc1`, the Potency entry with CP286, in the assay with CP291, in the assay on CP297, in the assay on CP305, in the assay on CP315 and with CP325 was “inactive” throughout. Besides, the Potency entry in the assay with CP329, with CP335, in the assay with DFO2036 and in the assay with DIV14 was “inactive” throughout.
Consider `C[C@](O)(CS(=O)(=O)c1ccc(F)cc1)C(=O)Nc1ccc(C#N)c(C(F)(F)F)c1`, for which the Potency entry in the assay with CP286, with CP291, in the assay with CP297, with CP305, in the assay on CP315 and with CP325 was “inactive” each time. Besides, the Potency result with CP329, in the assay with CP335 and in the assay on DFO2036 was “inactive” in each case.
For the compound `CCC(C)(C)c1ccc(O)cc1`, the Potency result with CP286, in the assay on CP291, with CP297, in the assay on CP305, with CP315 and in the assay with CP325 was “inactive” in each case. In addition, the Potency result with CP329, with CP335, in the assay on DFO2036 and in the assay on DIV14 was “inactive” throughout.
Take `O=C(O)CCCc1ccc(N(CCCl)CCCl)cc1`: the Potency result with CP286, in the assay on CP291, in the assay on CP297, in the assay with CP305, in the assay on CP315 and with CP325 was “inactive” throughout. The Potency result in the assay with CP329, with CP335, in the assay with DFO2036 and with DIV14 was “inactive” throughout.
With `O=C1Nc2ccc(Cl)cc2C(c2ccccc2)=NC1O` (centres undefined), the Potency result with CP286, with CP291, with CP297, in the assay on CP305, with CP315 and in the assay on CP325 was “inactive” throughout. The Potency result in the assay with CP329, with CP335, with DFO2036 and in the assay on DIV14 was “inactive” each time.
On to `CCOC(=O)CC(SP(=S)(OC)OC)C(=O)OCC` (centres undefined), for which the Potency entry in the assay on CP286, with CP291, in the assay with CP297, in the assay with CP305, with CP315 and in the assay with CP325 was “inactive” each time. Also, the Potency result in the assay on CP329, in the assay on CP335, in the assay with DFO2036 and in the assay with DIV14 was “inactive” throughout.
Regarding `CN1CCC(O)(c2ccc(F)cc2)C(C(=O)c2ccc(F)cc2)C1` (centres undefined), the Potency result in the assay on CP286, with CP291, in the assay on CP297, in the assay on CP305, with CP315 and with CP325 was “inactive” in each case. Also, the Potency result with CP329, with CP335, in the assay with DFO2036 and with DIV14 was “inactive” throughout.
Regarding `CC(C)=CC1C(C(=O)OCN2C(=O)C3=C(CCCC3)C2=O)C1(C)C` (centres undefined), the Potency entry with CP286, in the assay on CP291, in the assay on CP297, in the assay with CP305, with CP315 and with CP325 was “inactive” in each case. Also, the Potency result with CP329, with CP335, in the assay with DFO2036 and in the assay on DIV14 was “inactive” throughout.
